# Experimental data published in PubChem BioAssay (NCATS).
# Results filed as inconclusive are left out. Entries that show only a call come without a potency. Active and inactive are the calls of the source. The call rests on the fitted dose curve; in most records, active means well fitted inhibition curve with a large enough effect; inconclusive means small, poorly fitted or top-dose-only effect; inactive means no such curve, though single readings can be large or run the other way.
# Molecular target: Retinaldehyde dehydrogenase 3 (Homo sapiens) (UniProt P47895)
# Assay: qHTS for Inhibitors of the Aldehyde Dehydrogenase Family (ALDH1A3) Primary screen (AID 2061315)
# Conditions: ALDH inhibition qHTS; series mostly up to 56 µM
row,SMILES,Potency
1,COc1ccc(C2=Nn3c(nnc3-c3ccccc3Cl)SC2)cc1O[C@H]1CCOC1,inactive
2,Cc1ccc(S(=O)(=O)Nc2cnccc2C(=O)Nc2ccc(-c3nc4ccccc4[nH]3)cc2)cc1,inactive
3,COc1cc(O)c(C(CC(=O)N2CCCCC2)c2ccc3c(c2)OCO3)c(OC)c1 (stereo not given),inactive
4,S=C(NCCCc1cnc[nH]1)NCCCN(Cc1ccc(Cl)c(Cl)c1)c1ccc(Br)cn1,inactive
5,Cc1cc(N[S+](=O)([O-])c2ccc(NC(=O)Cc3ccc(C(F)(F)F)c(F)c3)cc2)no1,inactive
6,O=C(OCc1c(-c2ccccc2)no[n+]1[O-])c1ccccc1,inactive
7,N#Cc1c(-c2ccc3ccccc3c2)no[n+]1[O-],inactive
8,Cc1cc2c(s1)c1cnn(Cc3c(C)cc(F)cc3C)c(=O)c1n2C,inactive
9,O=C(Nc1ccc(Cl)c(Cl)c1)Nc1nnc(N2CCNCC2)s1,inactive
10,O=C(O)c1sc2c(c1-c1nc3ccccc3s1)CCNC2,inactive
11,Cc1ccnc(NC(=S)Nc2cccc([S+](=O)([O-])Nc3ccccc3F)c2)c1,inactive
12,O=C(Cc1nc2ccc(Cl)cc2[nH]1)Nc1ccc(S(=O)(=O)Nc2nccs2)cc1,inactive
13,CC(C)Oc1ccc(-c2ccc(=O)n(CC(=O)NCCc3ccccc3)n2)cc1,inactive
14,COc1ccc(C[C@H](N)C(=O)N[C@@H]2[C@H](O)[C@H](n3cnc4c(N(C)C)ncnc43)O[C@@H]2CO)cc1,inactive
15,Cc1cnc(-c2ccccc2C(C)C)nc1NCC1CCN(c2cnccn2)CC1,inactive
16,C=C1C(=O)O[C@@H]2C[C@@]3(C)CCCC(=C)[C@]3(O)C[C@H]12,inactive
17,CCCn1c(-c2ccc(F)cc2)nc2c(N(C)CCN(C)C)nc(C)nc21,inactive
18,CCN(CCc1cn(C)cn1)c1ncnc2ccc(-c3ccc4c(c3)OCO4)cc12,inactive
19,O=C1NC2=C(C(=O)CCC2)C(c2ccccc2Cl)N1 (stereo not given),inactive
20,Cc1occc1CNc1ncnc2ccc(-c3ccc4c(c3)OCO4)cc12,inactive

row,SMILES,Potency
1,C#CCOc1cccc(-c2nnc3n2N=C(c2ccc(OC)c(OCC(C)=O)c2)CS3)c1,inactive
2,COc1cc(OC)cc(N2CCN(C(=S)Nc3cc(C)cc(C)n3)CC2)c1,inactive
3,NC(=O)C1CCN(c2nccc(Cl)n2)CC1,inactive
4,Cc1nc(CCNc2ncnc3ccc(-c4ccc5c(c4)OCO5)cc23)cs1,inactive
5,Fc1ccc(Nc2nc(-c3ccncc3F)nc3ccccc23)cc1F,inactive
6,Cn1nnnc1Sc1ncnc2scc(-c3cccs3)c12,inactive
7,O=c1c2ccccc2nc2sc(Nc3cccc(-c4ccncc4)c3)nn12,inactive
8,O=C(CSc1ccccc1)Nc1nnc(COc2ccc(Cl)cc2)s1,inactive
9,CC(=O)c1c(C)[nH]c(C(=O)Nc2ccc(OCCCN(C)C)c(S(=O)(=O)Nc3ccc(Br)cc3)c2)c1C,inactive
10,CCCn1c(-c2ccc(F)cc2)nc2c(NCC3CCCN3CC)nc(C)nc21 (stereo not given),inactive
11,OCc1ccc(-c2ccc3ncnc(NCc4ncc[nH]4)c3c2)o1,inactive
12,C(=Nc1cccnc1)c1cccs1,inactive
13,O=C(/C=C/c1ccc(F)cc1)Nc1cccc([S+](=O)([O-])Nc2ccccc2F)c1,inactive
14,Cc1ccc(C(=O)N2CCc3cc(-c4nc(NC(=O)Cc5ccc6c(c5)OCO6)sc4C)ccc32)cc1,inactive
15,Cc1nnc(-c2ccccc2)n1CCCn1ccnc1,inactive
16,O=C(Nc1ncc(Cc2ccc(C(F)(F)F)cc2)s1)c1cnc(-c2ccccc2)[nH]1,inactive
17,O=C(OCC#CCSc1nnc(-c2cccs2)o1)c1ccc(F)cc1,inactive
18,Brc1cnc2nc(SCc3ccccc3)[nH]c2c1,inactive
19,CC(C)(C)OC(=O)Cc1nnc(-c2nc3ccccc3[nH]2)s1,inactive
20,N#Cc1nc(-c2cccc3ccccc23)oc1NCC#CCOC(=O)c1cccs1,inactive
